# Test results taken from ChEMBL document CHEMBL4513216, “Probing the Open Global Health Chemical Diversity Library for Multistage-Active Starting Points for Next-Generation Antimalarials” (ACS Infect Dis, 2020).
# The whole screen tested about 69,000 compounds, of which about 8,600 (12%) showed an effect of 50% or more. The sample holds strong results, similar compounds and a random draw of the others, so the mix is not that of the screen.
# Tested on: Plasmodium berghei
# Experiment: Screen against P. berghei liver stage (PbLuc), transformed with Luciferase, at 10uM
# Type: functional, HepG2
# Conditions: tested at 10 uM
row,SMILES,INHIBITION [%]
1,COCc1nc(CNc2cccc(-c3csc(C)n3)c2)cs1,18.9
2,CC(C)N1CC(C(=O)NCc2ccc(S(=O)(=O)N(C)C)cc2)CC1=O (stereo not given),6
3,CC(C)c1n[nH]c(C2CN(C(=O)COCC(F)(F)F)CCO2)n1 (stereo not given),31.6
4,CC(C)NC(=O)N1CC[C@H]2[C@H]1CCN2c1ncccn1,-44.2
5,CC(C)C(=O)N1CCC2(CCCN(CCOc3ccccc3)C2)C1 (stereo not given),-4.27
6,Cc1nc(NC2CCCC2)cc(C2CCN2c2ncccn2)n1 (stereo not given),26.7
7,Cn1cncc1-c1nnc([C@H]2CCN(CC(C)(C)C)C2)o1,57.4
8,CCCc1n[nH]c(C2CN(Cc3nnc(C4CC4)o3)CCO2)n1 (stereo not given),52
9,COc1cc(OC)cc(C(=O)NCCCNc2ncccn2)c1,-14.1
10,Cn1cc(CN2CCCC23CCN(C(=O)c2ccncc2)CC3)cn1,36.4
11,CCOc1ccccc1C(C(=O)O)N(C)Cc1nc(C)c[nH]1 (stereo not given),21.1
12,CC(=O)Nc1nc(C(=O)N2CCCC(n3cncn3)C2)cs1 (stereo not given),67.6
13,O=C(CCc1ccsc1)N1CCC(N2CCNC2=O)CC1,19.5
14,Cc1ccc(OC2CCN(CCn3cncn3)CC2)cc1,86.8
15,COc1ccc(OC)c(CCNC(=O)CCC2CCCO2)c1 (stereo not given),38.3
16,CN(Cc1cn2c(n1)CN(Cc1ccsc1)CC2)Cc1ccco1,31.1
17,CNC(=O)[C@H]1C[C@@H]2CCN(c3nnc(C)s3)C[C@@H]2O1,21.8
18,CCN(C)Cc1cccc(CNC(=O)CSCc2ccccn2)c1,20.8
19,Cc1occc1C(=O)N1C[C@@H](OCc2cccnc2)[C@H]2OCCC[C@@H]21,-63.1
20,Clc1ccccc1CN1CCc2nc(C3CCCNC3)ncc2C1 (stereo not given),6.32
21,CCN1CCC(CC(=O)N(C)CC(=O)c2ccc(O)cc2)CC1,55
22,COC(=O)c1ccc(CN2CCN(Cc3nc(C)no3)CC2)s1,23.2

row,SMILES,INHIBITION [%]
1,COCCC(=O)N[C@H]1CC[C@H](Nc2nccc(-c3ccncc3)n2)C1,61.5
2,COCCCC1CCCCN1S(=O)(=O)c1cccc(C#N)c1 (stereo not given),-41.8
3,Fc1cnc(N2CCO[C@H]3[C@H](OCCN4CCCC4)CC[C@@H]32)nc1,4.68
4,CCc1nc(C#N)c(N2CCC(c3nc(-c4ccccc4)no3)CC2)o1,34.6
5,CCC1=N[C@@]2(CC[C@@H]3CN(Cc4ccc(Cl)cc4)C[C@@H]32)C(=O)N1C,50.6
6,CN1CCN(c2ccc(F)cc2NC(=O)NCc2ccon2)CC1,51.6
7,CN(Cc1ncnn1C1Cc2ccccc2C1)C1CCS(=O)(=O)C1 (stereo not given),25.4
8,CCN(Cc1ccoc1)C(=O)c1cc(C)c(C)c(S(N)(=O)=O)c1,-5.94
9,O=c1ccc2c(n1Cc1cccnc1)CCN(C1CCOC1)CC2 (stereo not given),39.4
10,CS(=O)(=O)c1cncnc1C1CCCN(C(=O)NCc2ccccc2)C1 (stereo not given),-2.665
11,CCc1cc(-c2cc[nH]n2)nc(N2CCOCC2)n1,17.5
12,Cc1ccc([C@@H]2CN(S(=O)(=O)N(C)C)C[C@H]2N(C)C)cc1,-11.1
13,Fc1cccc(C(NCc2ncc[nH]2)c2ccccn2)c1 (stereo not given),-13.2
14,Cn1cnc2c1CCN(Cc1nc(-c3ccsc3)no1)C2,52.7
15,O=S(=O)(c1ccccc1)N1CCCC(c2nccs2)C1 (stereo not given),31.6
16,CN1CCN(Cc2cnn(-c3ccc(F)cc3)c2)[C@H]2CS(=O)(=O)C[C@H]21,69.8
17,c1ccc(-c2cnc(CN3CCCC3Cn3cccn3)o2)cc1 (stereo not given),40.9
18,O=c1[nH]c2nc(N3CCOCC3)ncc2c(=O)n1-c1cccc(F)c1,31.7
19,Cc1cnn(CCC(=O)N2CCCC(c3cc(C)[nH]n3)C2)c1 (stereo not given),45.7
20,COCCOc1ncccc1C(=O)N1CCCC1Cn1cc(C)cn1 (stereo not given),15.5
21,CC(C)c1nccc(-c2nccn2CCN(C)S(C)(=O)=O)n1,-21.9
22,CCN(Cc1ccco1)C(=O)c1cc(OC)c2c(c1)OCCO2,10.3

row,SMILES,INHIBITION [%]
1,Cc1ccc(Br)cc1C(=O)Nc1cc(C(N)=O)n(C)c1,-20.2
2,COc1ccnc(CN2CCC(O)(c3ccc(C)cn3)CC2)c1OC,-23.4
3,Cc1ccn(CCC(=O)NC(C)Cc2ccco2)n1 (stereo not given),24.5
4,O=S(=O)(N1CCCCCC1)N1CCc2sccc2C1,20.8
5,COc1ncccc1CN1C[C@@H]2COC[C@]2(CNC(=O)c2ccno2)C1,29
6,CC1CCN(CCNC(=O)C2CCN(C(=O)C3CC3)CC2)CC1,-8.23
7,CN(C)C(=O)COCC1CN(Cc2ccco2)Cc2ncn(C)c21 (stereo not given),39.5
8,Cc1ccc(-n2nnc(C(=O)NCC3(CO)CC3)c2C2CC2)cc1,33.3
9,CCN1CCc2c(cccc2NC(=O)CN(C)C2CCSC2)C1 (stereo not given),34.1
10,O=C(c1ccc(F)c(F)c1)N1C[C@H]2CNC[C@H]2C1,5.04
11,NC1(C(=O)NCC2CCCN(Cc3ccccc3F)C2)CCCC1 (stereo not given),42.4
12,CCOc1ccc(C(=O)CCC(=O)NCc2csc(N)n2)cc1C,56.1
13,Cc1cn2nc(N3CCCCC3Cn3cccn3)sc2n1 (stereo not given),11.6
14,O=C(NCc1ccccn1)NC1CCCN(c2ncccn2)C1 (stereo not given),23
15,CC(C)n1ccnc1C1CCCN(c2ccncc2F)C1 (stereo not given),32.1
16,CCS(=O)(=O)CCNc1nc(C2CCCC2)nc2c1cnn2C,1.93
17,O=C(NCCc1ccccn1)N1CCOC(c2ccccc2Cl)C1 (stereo not given),-4.63
18,O=C(Cc1cccs1)N1CC[C@H]2[C@@H]1CCC(=O)N2c1cccnc1,30.7
19,CN(CC(=O)N1CCC(N(C)c2ccccc2)CC1)c1cnccn1,9.9
20,CN1CCCN(C(=O)NCc2cccnc2-n2cccn2)CC1,52.3
21,CN(Cc1ccsc1)C(=O)Nc1ccc(=O)n(C)c1,47.4
22,O=C(Cc1ccccn1)N1C[C@@H](Oc2cccnc2)[C@H]2OCCC[C@H]21,5.04

row,SMILES,INHIBITION [%]
1,CC(C)(C)CC(=O)NCC1CCCS1 (stereo not given),43.4
2,COc1ccc(COCC(O)CNC(=O)c2ccc(C)c(F)c2)cc1 (stereo not given),52.3
3,Cn1ncnc1NCc1ccc(Br)cc1,20.9
4,CCC(NC(=O)c1cccc(N2CCCC2=O)c1)c1ccc(OC)cc1 (stereo not given),52.6
5,Cc1nc(CC2CCN(Cc3ccc(CCC(C)(C)O)cc3)CC2)no1,60.7
6,CS(=O)(=O)N1Cc2cnn(CC3CC3)c2C(COCC2CC2)C1 (stereo not given),53.4
7,CS(=O)(=O)NCc1cnc2n1CCN(Cc1ccoc1)CC2,33
8,CC(CC#N)N(C)Cc1ccccc1F (stereo not given),30.9
9,COc1ccnc(N2CCN(C(=O)c3ccc(Cl)o3)CC2)n1,-9.76
10,CN(C)C(=O)N1C[C@H]2CC[C@@H](C1)N(C(=O)c1c(Cl)cccc1Cl)C2,12.1
11,O=C(C1CCC1)N1CCN(c2snc3ccccc23)CC1,32.8
12,Cc1nccn1[C@@H]1CC[C@@H](NC(=O)CCCn2cncn2)[C@H]1O,25.071
13,O=C(CN(Cc1cccs1)c1ccc(F)cc1)NC1CCOCC1,37.6
14,CCOc1ccnc(N2CCN(C(=O)c3cccc(C#N)c3)CC2)n1,-13.7
15,Cc1nc(C)n(C2CCCN(C(=O)c3cccc4[nH]ncc34)C2)n1 (stereo not given),-50.8
16,CN(Cc1ccco1)Cc1ccccc1CNC(=O)c1cnccn1,63.3
17,CN(C)S(=O)(=O)N1CCC2(COCc3cnc(-c4cccnc4)nc32)C1 (stereo not given),59.3
18,Cc1cnc(N2CCC[C@@H]3CN(S(C)(=O)=O)C[C@@H]32)nc1,29.8
19,CC(=O)N1CCC(C(=O)N2CCCC(Cc3cccc(C)n3)C2)CC1 (stereo not given),-18.9
20,OC1CCN(Cc2cc3c(cc2Br)OCCO3)CC1,28.3
21,CC(NCc1cnc(C2CCC2)s1)c1ccc(-n2cncn2)cc1 (stereo not given),61.4
22,CCC(=O)N1CCN(c2cc(N(C)C)cnn2)CC1,-15.6

row,SMILES,INHIBITION [%]
1,COc1cccc(COCC(=O)N2CCCC(n3cncn3)C2)c1 (stereo not given),-24.2
2,CCOC(=O)N1CCCn2nc(C(=O)NCCN(C)C)cc2C1,-10.2
3,O=C(c1ccc[nH]1)N1CCCC1c1nc(-c2ccccc2)n[nH]1 (stereo not given),-1.76
4,CNC(=O)C1Cn2ccnc2C2(CCN(C(=O)CC3CCCC3)CC2)O1 (stereo not given),-10.3
5,Cc1nc(Nc2ncc(C)s2)cc(C2CCCN2S(C)(=O)=O)n1 (stereo not given),50.8
6,CCCOCC1CCN(C(=O)c2cnc(-c3cccnc3)nc2O)C1 (stereo not given),-27.3
7,c1cncc(-c2noc(CNCC3CCCN3c3cccnn3)n2)c1 (stereo not given),-7.81
8,Cc1ccc(C)c(CC(=O)NC2CCC(N3C(=O)CCC3=O)CC2)c1 (stereo not given),50.1
9,COc1ccc(CN2CCc3nc4ccsc4c(=O)n3CC2)c(C)c1C,92.9
10,O=C1NCCc2c1sc1ccc(C(=O)N3CC[C@H](CO)[C@H](O)C3)cc21,12.1
11,COCCN1CCC(Nc2ccc(C#N)cc2F)CC1,21.7
12,COCc1ccc(CNCc2c(C)nn(C)c2N(C)C)cc1,33.7
13,CC1=CCN(C(=O)Nc2ccccc2N2CCOC2=O)CC1,32.5
14,Cc1ccc(-c2cc(CNc3ncnc4c3CCNCC4)no2)cc1,93.1
15,Cc1ccc(CN2C[C@@H]3[C@@H](C(=O)N4CCCC4)CCS(=O)(=O)[C@@H]3C2)cc1,-10.9
16,CCN(C)S(=O)(=O)N1CCCC(CO)(CC=C(C)C)C1 (stereo not given),-3.96
17,Cn1ccnc1C(=O)NC[C@@H]1OC[C@H]2CN(CC3CC3)CC[C@H]21,20.4
18,CC(=O)N[C@@H]1CN(C(=O)c2cccc(C(F)(F)F)c2)C[C@H]1O,-4.1
19,CCN(C)c1ncnc2c1CCN(C(=O)c1ccoc1C)CC2,-125
20,CC(C)N1CCCC1c1cc(C(F)(F)F)[nH]n1 (stereo not given),-7.7
21,CCc1nccn1C1CCCN(C(=O)Cc2cn3ccsc3n2)C1 (stereo not given),-23.9
22,Cc1noc(C)c1CN1CC[C@H]2OCC[C@@]2(C(=O)NC2CCCC2)C1,17.1
